The nature of this assay: qHTS drug screen for cell cycle checkpoint inhibitors in PARPi-resistant BRCA-mutant ovarian cancer cell lines. (AID 1963452). To be noted: PEO1/OlaR viability, CellTiter-Glo luminescence, 96 h; for Z-AUC: stronger effect = lower value. An excerpt: Women's Malignancies Branch, Center for Cancer Research (CCR),
National Cancer Institute (NCI), National Institutes of Health (NIH), Bethesda, MD
Poly (ADP-ribose) polymerase inhibitors (PARPis) have changed the treatment paradigm in breast cancer gene (BRCA) - mutant high-grade serous ovarian carcinoma (HGSC). However, most patients eventually develop resistance to PARPis, highlighting an unmet need for improved therapeutic strategies. Using high-throughput drug screens, we identified ataxia telangiectasia and rad3-related protein/checkpoint kinase 1 (CHK1) pathway inhibitors as cytotoxic and further validated the activity of the CHK1 inhibitor (CHK1i) prexasertib in PARPi-sensitive and -resistant BRCA-mutant HGSC cells and xenograft mouse models. CHK1i monotherapy induced DNA damage, apoptosis, and tumor size reduction. We then conducted a phase 2 study (NCT02203513) of prexasertib in patients with BRCA-mutant HGSC. The treatment was well tolerated but yielded an objective response rate of 6% (1 of 17; one partial response) in patients with previous PARPi treatment. […] BRCA reversion mutation in previously PARPi-treated BRCA-mutant patients was not associated with resistance to CHK1i.
Among others, 1082 oncology drugs, both approved and investigational, were prioritized based on their status in clinical trial development. […] Drugs with average Z-AUC values less than -1.0 in all three cell lines were classified as "hits" resulting in 151 oncology drug hits. The screen also confirmed cross-resistance between olaparib and other PARPis (rucaparib, niraparib, and talazoparib) in PARPi-resistant PEO1/OlaR and PEO4.
[1] G. L. Lin, K. M. Wilson, M. Ceribelli, B. Z. Stanton, P. J. Woo, S. Kreimer, E. Y. Qin, X. Zhang, J. Lennon, S. Nagaraja, P. J. Morris, M. Quezada, S. M. Gillespie, D. Y. Duveau, A. M. Michalowski, P. Shinn, R. Guha, M. Ferrer, C. Klumpp-Thomas, S. Michael, C. McKnight, P. Minhas, Z. Itkin, E. H. Raabe, L. Chen, R. Ghanem, A. C. Geraghty, L. Ni, K. I. Andreasson, N. A. Vitanza, K. E.Warren, C. J. Thomas, M. Monje, Therapeutic strategies for diffuse midline glioma from high-throughput combination drug screening. Sci. Transl. Med. 11, (2019).
[2] T. M. Yamamoto, A. McMellen, Z. L. Watson, J. Aguilera, R. Ferguson, E. Nurmemmedov, T. Thakar, G. L. Moldovan, H. Kim, D. M. Cittelly, A. M. Joglar, E. P. Brennecke, H. Wilson, K. Behbakht, M. J. Sikora, B. G. Bitler, Activation of Wnt signaling promotes olaparib resistant ovarian cancer. Mol. Carcinog. 58, 1770 - 1782 (2019).
PROTOCOL TABLE (as described by Inglese J, Shamu CE and Guy RK. 2007)
SEQUENCE No. (e.g., 1, 2, 3, etc.); […] (e.g., Cells, Incubation, Reagent, etc.); VALUE; DESCRIPTION.
1; Compounds; 20nL; 1536-well white tissue culture-treated plates.
2; Cells; 5 uL; PEO1, PEO4, and PEO1/OlaR cells at 600 cells per well.
3; Incubation; 96 hr; 37C, 95% humidity, 5% CO2.
4; Reagent; 3 uL; CellTiter-Glo (Promega).
5; Incubation; 15 min; room temperature.
6; Detection; Luminescence, PHERAstar (BMG Labtech) plate reader.
NOTES (numbers refer to Sequence numbers above)
1. MIPE 5.0 compounds were acoustically dispensed by Echo Acoustic Liquid Handler (Beckman Coulter Life Sciences). Each compound was plated at an 11-point concentration range with 1:3 dilution. Bortezomib, a proteasome inhibitor (final concentration, 20 uM), was used as a positive.
2. PEO1, PEO4, and PEO1/OlaR were trypsinized and dispensed in 5 uLof growth medium using a Multidrop Combi dispenser at a density of 600 cells per well to allow compounds to be present during the exponential growth phase.
3. Plates were incubated for 96 hours at standard incubator conditions and covered by a stainless steel gasketed lid to prevent evaporation.
4. Three microliters of CellTiter-Glo (Promega) were added to each well.
5. Plates were incubated at room temperature for 15 min with a stainless-steel lid in place.
6. Luminescence readings were taken using PHERAstar (BMG Labtech). […]

Setting [1] is: measured here: PEO1 parental Z-AUC.

The source made the active and inactive calls. The call rests on the fitted dose curve.
Potency means the concentration at half of the fitted maximal effect.

For the compound `COC(=O)Nc1nc2ccc(C(=O)c3cccs3)cc2[nH]1`, the Potency was 69.2 nM (active). The Z-AUC under setting [1] was -1.94. For the same compound, under “measured here: PEO4 Z-AUC”, the Z-AUC is -1.92.
As for `CCC1(c2ccccc2)C(=O)NCNC1=O`, the Z-AUC is 1.12 (inactive). The Z-AUC under setting [1] was determined as 0.974. The Z-AUC (measured here: PEO4 Z-AUC) came out at 1.04.
With `O=c1c(O)c(-c2ccc(O)c(O)c2)oc2cc(O)cc(O)c12`, the Z-AUC is 0.194 (inactive). Further, the Z-AUC under setting [1] was 0.475. For the setting “measured here: PEO4 Z-AUC”, the Z-AUC amounted to 0.343.
Regarding `NCCS(=O)(=O)O`, the Z-AUC was 1.22 (inactive). Also, the Z-AUC under setting [1] stood at 0.571. Moreover, the Z-AUC (measured here: PEO4 Z-AUC) was 0.568.
For the compound `CC(C(=O)O)c1cccc(C(=O)c2ccccc2)c1` (configuration not stated), the Z-AUC was 0.0263 (inactive). Under setting [1], the Z-AUC came to 0.275. In addition, the Z-AUC (measured here: PEO4 Z-AUC) was 0.507.
Take `Nc1nc2c(ncn2COC(CO)CO)c(=O)[nH]1`: the Z-AUC is 1.34 (inactive). The Z-AUC under setting [1] was found to be 1.36. Besides, the Z-AUC (measured here: PEO4 Z-AUC) was 1.37.
Taken in the same sequence, the figures for `CC[C@@]1(O)C(=O)OCc2c1cc1n(c2=O)Cc2cc3c(CN(C)C)c(O)ccc3nc2-1` were -0.723 (inactive), -1.25 and -0.128.
For `Cn1ccc2cc3c(cc21)CCN3C(=O)Nc1cccnc1`, the Z-AUC was 0.66 (inactive). The Z-AUC under setting [1] was 0.473. Moreover, the Z-AUC (measured here: PEO4 Z-AUC) came out at 0.355.
For the compound `CN1CCC(=C2c3ccccc3CC(=O)c3sccc32)CC1`, the Z-AUC was 1.25 (inactive). Besides, the Z-AUC under setting [1] stood at 1.46. The Z-AUC (measured here: PEO4 Z-AUC) worked out at 0.927.
For the compound `Cc1cc(C(C)(C)C)c(O)c(C)c1CC1=NCCN1`, the Z-AUC is 1.21 (inactive). Under setting [1], the Z-AUC was 0.68. For the same compound, the Z-AUC (measured here: PEO4 Z-AUC) was 0.695.
Turning to `OCCN(CCO)c1nc(N2CCCCC2)c2nc(N(CCO)CCO)nc(N3CCCCC3)c2n1`, the Z-AUC was 1 (inactive). The Z-AUC under setting [1] stood at 0.552. In addition, for the setting “measured here: PEO4 Z-AUC”, the Z-AUC was 0.489.
Take `Clc1ccc(C(c2ccccc2Cl)C(Cl)Cl)cc1` (configuration not stated): the Z-AUC was -0.334 (inactive). Moreover, the Z-AUC under setting [1] was found to be 0.14. The Z-AUC (measured here: PEO4 Z-AUC) turned out to be 0.236.
As to `CN(C)CCCN1c2ccccc2CCc2ccc(Cl)cc21`, the Z-AUC was -0.0245 (inactive). In addition, the Z-AUC under setting [1] was -0.498. For the same compound, the Z-AUC (measured here: PEO4 Z-AUC) is -0.622.
In the case of `CN(C)C(=O)C(CCN1CCC(O)(c2ccc(Cl)cc2)CC1)(c1ccccc1)c1ccccc1`, the Z-AUC is -1.16 (inactive). In addition, under setting [1], the Z-AUC was -0.647. Besides, the Z-AUC (measured here: PEO4 Z-AUC) was -0.794.
